From PubChem
CapD inh: CapD enzyme inhibition | purified CapD enzyme, fluorescence intensity read-out; hits give low values | z-score (concentration not given with the values) | 140,000 tested, 0.23% active; in the data active = z-score mostly below about -2.9, no sharp cut-off; inactive = mostly above about -1.9
* marks the source's active call; other numbers are inactive results. Shown is part of a subset that was picked to be rich in hits.

SMILES	CapD inh
CCCN1CCC(NC(C)CCCC(C)(C)O)CC1 (stereo not drawn)	-0.395
CC1=NN(c2ccc(C(=O)O)cc2)C(=O)C1	-0.03
O=C(Nc1ccc([N+](=O)[O-])cc1)c1ccccc1O	-0.78
Cc1cc(C)n(-c2ccc(N=NC3=C(O)CCCC3=O)cc2)n1	-4.44*
COc1cc(COC(=O)N2CCN(c3cc(C(F)(F)F)nc4cc(C(C)(C)C)nn34)CC2)ccc1OCc1ccccc1	9.28
NC(=O)c1cc(-c2ccc3c(c2)OCO3)no1	-0.575
CCc1ccc2c(c1)S(=O)(=O)C(C(F)(F)F)CO2 (stereo not drawn)	-6.58*
Oc1c(C(c2ccccc2)N2CCOCC2)ccc2cccnc12 (stereo not drawn)	-0.8
Fc1ccc(-c2noc3ncnc(N(Cc4ccco4)CC4CCCO4)c23)cc1 (stereo not drawn)	0.395
COC(=O)CCc1c(C)nn(-c2ccc(C(=O)NCC(=O)Nc3ccc4ccccc4c3)cc2)c1C	-0.185
c1ccc(-c2nc(-c3ccn[nH]3)cs2)cc1	4.8
CC1(C2(C)OCCO2)OCCO1	0.42
Cn1c(SCC(=O)OCC(=O)c2ccc(Cl)cc2)nc2c1c(=O)[nH]c(=O)n2C	-0.23
O=C(NCCNc1ccc([N+](=O)[O-])cn1)NNC(=O)c1ccc([N+](=O)[O-])o1	-5.07*
Cc1oc2ncn(C)c(=O)c2c1C(=O)N(C)c1ccc(F)cc1	-0.05
CCOc1[nH]n(-c2ccc(Cl)cc2)c(=O)c1C=NCc1cccs1	-0.295
CN1CCN(C(c2ccncc2)c2ccc3cccnc3c2O)CC1 (stereo not drawn)	-2.4
CC(C)S(=O)(=O)C1=NSC2=NC(=O)/C(=C\c3ccco3)C(=N)N21	-3.77*
CN1C(=O)/C(=C/c2ccc(I)o2)C(=O)NC1=S	-9.73*
O=C(Nc1ccccc1)c1ccc(Br)cc1	-0.42
COc1cc(C2NC(=O)N(C)C(C)=C2C(=O)OC2CCCCCC2)cc(Cl)c1O (stereo not drawn)	-0.015
CC(C)(C)C(=O)n1cc(-c2ccncn2)c(-c2ccncc2)n1	-0.37
c1ccc(-c2nc3c(c(N4CCCCC4)n2)C2(CCCCC2)Cc2ccccc2-3)cc1	0.22
COc1ccc(N/C=C2\C(=O)N(c3ccc(Cl)cc3)CS2(=O)=O)cc1	3.99
C/C(=C\C(=O)c1ccc(C)o1)Nc1ccc(C(=O)O)cc1C	-4*
SMILES	CapD inh
COc1ccc(NC2=CC(=O)CCC2)c(OC)c1	-0.725
COCCNC(=O)c1ccc(C(=O)NCCOC)cc1	0.13
O=C(c1cc(Cl)nc(Cl)c1)N1CCN(Cc2cc3cccc4c3n(c2=O)CCC4)CC1	1.04
C=CCN1C(=O)/C(=C\c2ccccc2)C(C(=O)OC)=C1C	-1.31
CN(C)/C=C/C(=O)c1cccc(C(F)(F)F)c1	-1.84
CSC1=N/C(=C/c2ccco2)C(=O)N1	-2.93
Cc1cc(C(F)(F)F)c(C#N)c(SCC(=O)Nc2ccccc2[N+](=O)[O-])n1	0.025
O=c1c2ccc(N/N=C/c3c4ccccc4cc4ccccc34)c3cccc(c32)c2nc3ccccc3n12	-0.135
COc1ccc(-c2nc(SCC(=O)NCc3ccccc3)c3c(=O)n(C)c(=O)n(C)c3n2)cc1	-0.13
Cc1nc(N2CCC(C(N)=O)(N3CCCCC3)CC2)c2c3c(sc2n1)CCCC3	-0.55
CCc1ccc(NS(=O)(=O)c2ccc3[nH]cc(C(=O)N4CCCC4)c(=O)c3c2)cc1	-5.94*
CN(C)/C=C/C=C1\CCc2ccccc2C1=O	-0.79
Cc1ccc(C2C3=C(CC(c4ccco4)CC3=O)Nc3ccccc3N2C(=O)c2ccccc2)cc1 (stereo not drawn)	0.025
N#Cc1ccc(CSc2nc3ncccc3c(=O)n2Cc2ccccc2)cc1	-6.45*
COC(=O)C1=C(C)N=c2s/c(=C\c3ccc(OC(C)=O)cc3OC(C)=O)c(=O)n2C1c1cccs1 (stereo not drawn)	0.245
COc1ccccc1N1C(=O)NC(=O)/C(=C\c2cc(OC)c(O)c(OC)c2)C1=O	-1.6
CCc1ccc2oc(-c3ccc(NC(=O)c4ccc5c(c4)OCCO5)cc3)nc2c1	11.3
CCN(CC)C(=O)c1sc(NC(=O)c2ccnn2C)c(C(=O)OC(C)C)c1C	1.79
CCC(=O)Nc1c(C(=O)N2CCc3ccccc3C2)cnn1-c1ccc(C)c(C)c1	0.175
CCc1ccc(-n2c(=S)sc3c(=O)[nH]c(SCC(=O)O)nc32)cc1	-4.3*
CCOC(=O)C1CCCN(C(=O)c2ccc3c(c2)[nH]c(=S)n2c4ccccc4nc32)C1 (stereo not drawn)	-0.475
CC1C/C(=C/c2ccco2)C(C)N(C)C1 (stereo not drawn)	-5.18*
COc1cccc(/C=C2/CCC/C(=C\c3cccc(OC)c3OC)C2=O)c1OC	0.33
CCOc1ccccc1N/C(SCc1ccccc1Cl)=C(/C#N)C(=O)NCc1cccs1	0.075
COc1cc(C=C2C(=O)NC(=O)NC2=O)ccc1OCc1ccc(C(=O)O)cc1	0.84
SMILES	CapD inh
O=c1c2nccnc2nc(SCc2ccc(F)cc2)n1Cc1ccccc1	-0.305
O=C(Nc1ccc(C(=O)c2ccccc2)cc1)c1ccccc1	-1.41
CCC(=O)c1ccc(Cl)c(Cl)c1	-0.425
CCN(Cc1ccccc1)C(=O)c1nc(-c2ccc(Cl)cc2)n2c1CCCCC2	-0.515
CCOc1ccc(-c2cc(C(N)=O)on2)cc1	-0.865
CCC1C/C(=C/c2ccco2)C(=O)/C(=C/c2ccco2)C1 (stereo not drawn)	-2.48
COc1ccc(/C=C2/SC(=S)NC2=O)cc1COc1ccc(F)cc1F	-1.63
Cc1cc2nc(-c3cccnc3Cl)n(Cc3ccccc3Cl)c2cc1C	9.24
O=C(Nc1c(F)cccc1F)c1c(F)cccc1F	0.26
Cc1cccc(N2CCN(Cc3csc(C)c3C)CC2C)c1 (stereo not drawn)	0.28
CC(=O)N1C(=O)c2ccc([N+](=O)[O-])cc2C1=O	-0.65
O=C(CCC1CCCCC1)Nc1ccc(-c2cn3cccnc3n2)cc1	-4.46*
CC(C)CS(=O)(=O)C1=NN2C(=N)/C(=C\c3ccco3)C(=O)N=C2S1	-4.13*
Cc1cc(/C=C2\C(=O)NC(=S)N(c3ccc(Cl)cc3)C2=O)c(C)n1-c1cc(C(=O)O)cc(C(=O)O)c1	-6.24*
Cc1snc(S(=O)(=O)/C(C#N)=N/Nc2cccc(C(F)(F)F)c2)c1C#N	-2.46
CCOC(=O)c1cccc(O)c1O	-2.7*
N#C/C(=N\Nc1cc(C(F)(F)F)cc(C(F)(F)F)c1)C(=O)c1ccco1	-2.56
CC12CCC(C(=O)Nc3cccc4cccnc34)(CC1=O)C2(C)C (stereo not drawn)	0.11
CN(C)C=NC(=S)c1ccc(Cl)cc1	-0.2
COc1cccc(N2C(=O)/C(=C/C=C/c3ccco3)C(=O)NC2=S)c1	-7.42*
COCc1nc2ccccc2c2c1C(=O)N(NC(=O)C1CCCNC1=O)C2=O (stereo not drawn)	-1.39
Cc1cc(C)n(-c2ccc(C(=O)O)cc2)n1	0.57
Cc1cccc(NC(=O)C2CCCCC2)c1C(=O)O	-2.02*
CCN1C[C@]2(C)CC[C@H](OC)[C@]34C2[C@H](OC(C)=O)C2(OCO[C@@]25CC(OC)C2C[C@]3(O)C5[C@H]2OC)[C@@H]14 (stereo partly drawn)	0.235
Cc1ccc(/C=C2/SC(=S)N(C(C)C(=O)O)C2=O)o1 (stereo not drawn)	-0.01
SMILES	CapD inh
Clc1cccc(C2C=C(c3cccnc3)Nc3nc4ccccc4n32)c1 (stereo not drawn)	0.405
CCOC(=O)c1sc2nc(SCC#N)n(Cc3ccco3)c(=O)c2c1C	4.04
O=C1NC(=S)N(c2ccccc2)C(=O)/C1=C/C=C/c1ccco1	-1.01
NS(=O)(=O)c1ccc(-n2cccc2C=Nn2cnnc2)cc1	-1.77
CCSc1nnc(Cc2cc(=O)[nH]c(=O)[nH]2)n1-c1cccc(C)c1	-0.18
CCOc1ccc(N2C(=O)C(C)SC23C(=O)N(CN2CCOCC2)c2ccccc23)cc1 (stereo not drawn)	-0.17
CC1(C)Cc2ccccc2-c2nc(-c3ccccc3)n(CCO)c(=O)c21	7.32
CCOc1cc2c(cc1OCC)C1C(C(=O)N3CCCCC3)c3ccccc3C(=O)N1CC2 (stereo not drawn)	-5.9*
CCN(CC)Cc1c(O)ccc2c(=O)c(-c3ccc(OC)c(OC)c3)c(C(F)(F)F)oc12	-0.02
